Source: PubChem (National Center for Advancing Translational Sciences (NCATS))
Shown are actives, neighbours in structure and some others; about 19% of the full set was active somewhere.
HT1080 IDH1KD tx: toxicity to HT-1080 IDH1 knockdown cells (counter line) | 360,000 compounds, 2% hits | Potency, µM (highest dose often 46.1 µM), most hits filed as cytotoxic | AID 686971 | HT-1080 IDH1 knockdown viability, ATP luminescence, 48 h
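In this qHTS, HT-1080 cells depleted of IDH1 are exposed for 48 h at 37 °C to compound titrations. Toxicity is scored from CellTiter-Glo luminescence, with DMSO as full viability and medium alone as none.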
TDP1 cell CPT: DT40-hTDP1 cell growth loss with CPT; chicken DT40 Tdp1-/-;hTDP1 cells + 20 nM CPT, ATP luminescence, 48 h; Potency, µM (highest dose often 46.2 µM), hits mostly inhibitors; 420,000 compounds, 12% hits; note: nearly all actives have a fitted effect of over 55% in size
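Chicken DT40 Tdp1-/- cells complemented with human TDP1, 400 cells/well, exposed to compounds plus 20 nM camptothecin for at least 48 h at 37 C; viability read as ATP content by CellTiter-Glo luminescence.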
TDP1 cell noCPT: qHTS for Inhibitors of human tyrosyl-DNA phosphodiesterase 1 (TDP1): qHTS in cells in absence of CPT. DT40 Tdp1-/- hTDP1 cells, no CPT, ATP luminescence, 48 h. Potency, µM (series often up to 46.2 µM), most hits filed as inhibitors. 420,000 compounds, 15% hits; note: nearly all actives have a fitted effect of over 55% in size
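A cellular qHTS used chicken DT40 cells lacking endogenous Tdp1 but carrying stably transfected human TDP1. Compounds were applied without camptothecin, and cell growth kinetics were judged by ATP-dependent luminescence after ≥48 hr.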
IL1B secr inh: blocks inflammasome-driven IL-1 beta release. THP-1 LPS/ATP IL-1B secretion, AlphaLISA, 16 h; hits give low values. activity change, % at 57.5 µM. 360,000 compounds, 4.7% hits; in the data active = activity change below about -50%; inconclusive = mostly about -30% to -49%
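THP-1 cells pretreated 1 hr with compounds (up to 57.5 uM final), then stimulated with LPS (250 ng/mL final) plus ATP (1.25 mM final); secreted IL-1B measured by AlphaLISA after 16 hr, decreased signal indicating inhibition.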
HT1080-NT tox: kills 2HG-producing HT-1080-NT fibrosarcoma cells. 360,000 compounds, 1.6% hits. Potency, µM (series often up to 46.1 µM), most hits filed as cytotoxic. HT-1080-NT fibrosarcoma viability, CellTiter-Glo ATP luminescence, 48 h;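 note: NT is the 2HG producing partner of a matched IDH1 knockdown line; nearly all actives have a fitted effect of over 55% in size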
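HT-1080-NT fibrosarcoma cells (2HG-overproducing), 750 cells/well in RPMI with 5% FBS, dosed after 2 h and incubated 48 h at 37C. CellTiter-Glo luminescence normalized to DMSO and no-cell wells; concentration-response curves fitted and classed.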
ELG1 repair inh: inhibitors of ELG1-dependent DNA repair in HEK293T cells. HEK293T ELG1-luciferase reporter, luminescence, 16 h; DNA damage induced by 5-fluorouridine. Potency, µM (titrated, usually from 46.1 µM), actives largely listed as inhibitors. 330,000 compounds, 2.3% hits. AID 504467; note: nearly all actives have a fitted effect of over 55% in size
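Cells (2,000 per well) received 5-fluorouridine plus test compound or DMSO and were incubated 16 hr at 37 °C, 5% CO2. Luciferase activity was read by luminescence 30 min after ONE-Glo addition; signal suppression marked inhibition of damage-induced ELG1 function.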
A number is an active result; – = inactive; ? = inconclusive; · = no result given; [ ] = dose if it differs, or a comment. Unless noted, calls come from the whole dose curve; as a rule, active = well fitted curve in the direction sought with a large enough effect; inconclusive = small, poorly fitted or top-dose-only effect, or another doubt; inactive = no such curve, though single readings can be large; an effect the other way counts as inactive or inconclusive.

SMILES | HT1080 IDH1KD tx | TDP1 cell CPT | TDP1 cell noCPT | IL1B secr inh | HT1080-NT tox | ELG1 repair inh
O=C(Nc1ccc(Cl)c(S(=O)(=O)N2CCCCC2)c1)c1ccco1 | – | – | ? | – | – | –
O=C(O)/C=C/c1cn(Cc2ccccc2)nc1-c1cccnc1 | – | – | ? | – | – | ?
Cc1ccc(C)c(S(=O)(=O)N2CCN(C(=O)c3ccc(OCc4c(C)noc4C)cc3)CC2)c1 | – | ? | ? | – | – | 16.4µM
CC(Sc1nnc(-c2cccnc2)n1N)C(=O)Nc1ccc2c(c1)OCCO2 (stereo unspecified) | – | – | – | – | – | –
Cc1cccc(COCC(Cc2ccccc2)N2CCN(C(=O)c3cccc(C)c3)CCC2=O)c1 (stereo unspecified) | – | ? | ? | – | – | ?
CC(C(=O)Nc1ccccc1)n1nnc2sc3c(c2c1=O)CCCC3 (stereo unspecified) | · | ? | – | · | · | ·
Cc1cc(C)n(-c2nc3ccccc3nc2N2CCN(S(=O)(=O)c3ccc(F)c(C)c3)CC2)n1 | – | 23µM | ? | – | – | –
O=C(NC1CCCC1)C(c1ccc(F)cc1)N(C(=O)c1csnn1)C1CC1 (stereo unspecified) | – | – | – | – | – | –
COc1cc(C2C(C#N)=C(N)Oc3cc(C)oc(=O)c32)cc(OC)c1OC (stereo unspecified) | – | ? | 23µM | – | – | –
COc1ccc(C(c2nnnn2Cc2ccccc2)N2CCN(C/C=C/c3ccccc3)CC2)cc1 (stereo unspecified) | ? | ? | 15µM | ? | ? | ·
CCCc1nc(SCC(=O)c2ccc(OC)cc2)c2c(=O)n(C)c(=O)n(C)c2n1 | · | · | · | · | · | –
O=C(C(Br)=Cc1ccccc1)c1ccccc1 | ? | 0.73µM | 1.3µM | -110 | 5.8µM | ·
O=C(c1cnc2n(c1=O)CCS2)N1CCN(c2ccccc2Cl)CC1 | · | · | · | · | · | –
Cn1c(=O)c(=O)n(C)c2cc(S(=O)(=O)Nc3ccc(Cl)c(C(F)(F)F)c3)ccc21 | · | – | – | · | · | ·
Cc1cccc(OCC(=O)Nc2ccc3c(c2)nc(CN2CCCCC2)n3C)c1 | – | ? | ? | – | – | –
COc1cccc([C@@H]2CC=C(C(=O)O)CN2S(=O)(=O)c2ccc(C)cc2)c1 | – | ? | – | – | – | –
CCCCN(CC)CCCNC(=S)Nc1ccc2nc(N3CCN(C)CC3)cc(C)c2c1 | ? | ? | 16.4µM | -54.0 | 18.4µM | –
COc1ccccc1CNC(=O)COC(=O)CCN1C(=O)C2CC=CCC2C1=O (stereo unspecified) | – | – | – | – | – | ·
CC1CCCCN1C(=O)Nc1cccc(C(F)(F)F)c1 (stereo unspecified) | – | – | – | – | – | –
CCOc1ccc(C(=O)NCc2ccc3c(c2)OCO3)cc1 | – | ? | – | – | – | –
COc1cc(-c2nnc(SCc3c(F)cccc3Cl)o2)cc(OC)c1OC | – | ? | 26µM | -58 | – | ?
O=C(Nc1ccc(Oc2ccc(NC(=O)Nc3ccc([N+](=O)[O-])cc3)cc2)cc1)Nc1ccc([N+](=O)[O-])cc1 | ? | 2.3µM | 2.1µM | -88 | ? | –
Cc1ccc(NS(=O)(=O)c2cc3[nH]c(=O)c(=O)[nH]c3cc2C)c(C)c1 | – | – | – | – | – | –
O=c1oc2ccc3ccccc3c2cc1-c1nnc(Nc2ccccc2)s1 | · | – | ? | · | · | ·
COc1cccc(/C=N/NC(=O)c2cccc(N3CCCC3=O)c2)c1 | – | – | – | – | – | ?
CCC1CN(C(=O)N2CCC(C(=O)N3CCN(c4cc(C)ccc4C)CC3)CC2)c2ccccc2O1 (stereo unspecified) | · | 16µM | 15µM | · | · | ·
COc1ccc(C2=NS(=O)(=O)N(C)C(C(=O)Nc3cc(OC)c(OC)c(OC)c3)=C2)cc1 | – | 12µM | 15µM | – | – | ?
Cc1nn(-c2ccccc2)c(C)c1NC(=O)COc1ccccc1C#N | – | ? | – | – | – | ·
